Screening results as filed in PubChem.
Vif-A3G inh – inhibitors of Vif-APOBEC3G interaction | 410,000 compounds, 0.076% hits | Potency, µM (highest dose often 46.1 µM), for the others: at the top dose activity, negative = active, usual class: inhibitors | HeLa A3G-eYFP + Vif (tagged APOBEC3G with the HIV-1 protein that degrades it), YFP fluorescence, overnight | AID 602310 | Q9HC16; note: potency is the fitted concentration of half-maximal effect; % is set by controls: 0 for no effect and ±100 for the full control effect; nearly all actives have a fitted effect of over 60% in size
Target sequence (Q9HC16 whole entry, looked up): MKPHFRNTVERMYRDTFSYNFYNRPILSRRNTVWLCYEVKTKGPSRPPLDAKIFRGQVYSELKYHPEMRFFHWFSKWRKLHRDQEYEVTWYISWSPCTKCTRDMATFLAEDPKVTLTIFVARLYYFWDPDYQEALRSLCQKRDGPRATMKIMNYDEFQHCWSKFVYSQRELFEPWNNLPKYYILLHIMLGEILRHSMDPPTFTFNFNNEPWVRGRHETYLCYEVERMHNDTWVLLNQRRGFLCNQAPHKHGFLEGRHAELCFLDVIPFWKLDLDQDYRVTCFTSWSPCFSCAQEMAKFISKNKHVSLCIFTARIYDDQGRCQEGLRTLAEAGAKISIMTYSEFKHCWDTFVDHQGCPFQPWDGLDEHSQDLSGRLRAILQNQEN
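HeLa cells stably expressing Vif and C-terminally eYFP-tagged A3G, seeded overnight at 37 deg C, then exposed to compound by pintool overnight at 37 deg C. Rise in yellow fluorescence (Ex 488/Em 500-530, Acumen) marks blocked Vif-driven A3G degradation.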
IL-1B inflam inh – blocks inflammasome-driven IL-1 beta release. THP-1 LPS/ATP IL-1B secretion, AlphaLISA, 16 h; active compounds read low. 360,000 compounds, 4.7% hits. activity change, % at 57.5 µM. AID 743279; in the data active = activity change below about -50%; inconclusive = mostly about -30% to -49%; note: % is set by controls: 0 for no effect and ±100 for the full control effect
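THP-1 cells pretreated 1 hr with compounds (up to 57.5 uM final), then stimulated with LPS (250 ng/mL final) plus ATP (1.25 mM final); secreted IL-1B measured by AlphaLISA after 16 hr, decreased signal indicating inhibition.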
SW480 rereplic – inducers of DNA re-replication in SW480 colon cancer cells | SW480 DNA re-replication, Hoechst DNA content imaging, 48 h | Potency, µM (doses to about 46.1 µM), without a hit: at the top dose re-replication activation, actives largely listed as activators | 340,000 compounds, 1.8% hits; note: potency is the fitted concentration of half-maximal effect; % of control where 0% means no effect; nearly all actives have a fitted effect of over 55% in size
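Readout is total intensity of Hoechst-stained nuclei, excited at 405 nm and collected at 500-530 nm. Compound treatment lasted 48 hr at 37 C in 5% CO2 before staining.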
MCF10A rerep – induces DNA re-replication in MCF 10a normal breast cells; MCF 10A DNA re-replication, Hoechst nuclear intensity, 48 h; 350,000 compounds, 2.9% hits; Potency, µM (series often up to 46.1 µM), without a hit: at the highest dose activity, positive = re-replication, usual class: activators; note: potency is the fitted concentration of half-maximal effect; % of control where 0% means no effect; nearly all actives have a fitted effect of over 50% in size
Vif-A3F inh – blocks the Vif interaction with APOBEC3F | HeLa A3F-eYFP + Vif (tagged APOBEC3F with the HIV-1 protein that degrades it), YFP fluorescence increase | Potency, µM (titrated, usually from 46.1 µM), for inactives: at the top dose activity, negative = active | 390,000 compounds, 0.2% hits; note: potency is the fitted concentration of half-maximal effect; % of control where 0% means no effect; nearly all actives have a fitted effect of over 65% in size
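HeLa cells stably expressing Vif plus C-terminally eYFP-tagged A3F were seeded, incubated overnight at 37 deg C, dosed with compound, incubated overnight again at 37 deg C. Yellow fluorescence (Ex 488/Em 500-530) reported blocked Vif-mediated A3F-eYFP degradation.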
Giardia kill – Giardia lamblia killing. Giardia lamblia trophozoite viability. activity change, % at 7.66 µM, hits read low. 340,000 compounds, 0.15% hits; in the data active = activity change below about -80%; inconclusive = between about -30% and that limit;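 note: parasites exposed to compound for two days anaerobically before the ATP read; % is set by controls: 0 for no effect and ±100 for the full control effect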
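Killing of trophozoites was scored by loss of ATP luminescence after a 48 hrs anaerobic exposure to compounds at 37 deg C, using 100 cells per well.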
* = called active by the depositor; ? = inconclusive; . = no result given; [ ] = dose if it differs, or a comment. An excerpt weighted towards active compounds, which were near 6.9% of everything screened. Unless noted, calls come from the whole dose curve; as a rule, active = well fitted curve in the direction sought with a large enough effect; inconclusive = small, poorly fitted or top-dose-only effect, or another doubt; inactive = no such curve, though single readings can be large; an effect the other way counts as inactive or inconclusive.

SMILES	Vif-A3G inh	IL-1B inflam inh	SW480 rereplic	MCF10A rerep	Vif-A3F inh	Giardia kill
Cc1ccc(-c2ccc(=O)n(CC(=O)NCCc3ccccc3)n2)cc1	2%	.	.	.	-3%	.
CSc1nc(Nc2ccc(C)cc2C)cc(-c2ccccc2)n1	1%	.	.	.	-5%	.
NCCCN(Cc1ccc(Cl)cc1)c1ccc(Br)cn1	.	.	.	.	.	3
Cc1ccc(C2(CCNCc3ccc(N(C)C)cc3)CCOC(C(C)C)C2)cc1 (stereo not given)	0%	-97*	?	?	-6%	-9
Oc1ccc(N=Nc2c(O)ccc3ccccc23)cc1	6%	-51*	1%	-5%	0%	7
COc1cccc2cc(C(=O)Nc3ccccc3C)/c(=N/NS(=O)(=O)c3ccccc3)oc12	-6%	-2	4%	1%	4%	-11
COc1ccc2nc(N(CCN(C)C)C(=O)c3ccc4c(c3)OCCO4)sc2c1	6%	-10	-4%	-3%	-14%	26
COC(=O)N/N=C(\C)c1cccs1	1%	-6	-3%	17%	-9%	6
COCCNC(=S)N(CCc1c(C)[nH]c2ccc(F)cc12)Cc1ccc(C)cc1	-1%	-73*	?	?	2%	10
CCOC(=O)C1=C(C)NC(C)=C(C(=O)OCC)C1C(=O)OCC(=O)NCCc1ccccc1	0%	-55*	?	?	9%	12
Cc1ccc2cc(C#N)c(N3CCN(C(=O)c4ccccc4)CC3)nc2c1	-4%	?	?	0.58µM*	10%	-26
Cc1ccc(S(=O)(=O)N2CCCCC2CCNC(=O)C(=O)NCc2cccnc2)cc1 (stereo not given)	-25%	8	16µM*	?	5%	-18
NCCOc1ccc(C23CC4CC(CC(C4)C2)C3)cc1	6%	-81*	-12%	4.1µM*	2%	-24
Nc1ncnc2c1ncn2[C@@H]1O[C@H](CNCc2ccc(OCc3ccccc3)cc2)[C@@H](O)[C@H]1O	22µM*	0	-5%	-14%	-13%	-4
CC(=O)c1sc(NC(=O)C=C(C)C)nc1C	2%	20	4%	11%	1%	5
CCn1cnc2cc(NC(=O)c3cccs3)ccc21	-1%	-18	5%	13%	11%	-13
COc1ccccc1N1CCN(C(=O)c2oc3ccccc3c2NC(=O)C(C)Oc2ccccc2)CC1 (stereo not given)	0%	.	.	.	1%	.
CCCNC(=O)C1CCN(S(=O)(=O)c2ccc3c(c2)CCCN3C(C)=O)CC1	0%	.	.	.	-16%	.
O=C(CSCc1cccc(Cl)c1)N/N=C/c1ccc(OCC(=O)N2CCCCC2)cc1	1%	-74*	27%	-10%	-3%	-12
COc1cc(OC)cc(-c2nc3ccccc3c(=O)n2OC(=O)c2ccccc2C)c1	-2%	-61*	0%	16µM*	0%	6
COc1ccc(S(=O)(=O)N2CCCOC2CNC(=O)C(=O)NCCc2ccco2)cc1C (stereo not given)	?	51	18µM*	?	-28%	9
COc1ccc(CCn2c(=N)c(C(=O)NCc3ccco3)cc3c(=O)n4ccccc4nc32)cc1	1%	-54*	14%	9.2µM*	?	13
C=C1C=CS(=O)(=O)N(Cc2ccccc2)C1	-1%	.	.	.	.	-6
CC(C)(C(=O)O)c1ccc(C(O)CCCN2CCC(C(O)(c3ccccc3)c3ccccc3)CC2)cc1 (stereo not given)	-1%	31	-55%	-2%	-1%	13
O=c1n(CC2CO2)c(=O)n(CC2CO2)c(=O)n1CC1CO1 (stereo not given)	-3%	-19	9.2µM*	1.8µM*	0%	-29
SMILES	Vif-A3G inh	IL-1B inflam inh	SW480 rereplic	MCF10A rerep	Vif-A3F inh	Giardia kill
CNC(=S)NNC(=O)CCn1nc(C)c(Br)c1C	2%	0	?	-2%	-4%	-6
C=C[C@@H]1c2cc(C)ccc2N(S(=O)(=O)c2ccc(C)cc2)[C@H](c2ccc(C(=O)OC)cc2)C1(C#N)C#N	0%	.	.	.	.	.
CS(=O)(=O)Nc1cccc(C(=O)CC2(O)C(=O)Nc3ccccc32)c1 (stereo not given)	-3%	7	-14%	2%	-4%	-20
COc1ccc(C(=O)NCCc2csc(-c3ccc(Cl)cc3)n2)c(OC)c1	-1%	.	.	.	4%	.
Cc1cc(C)cc(NC(=O)c2cccc3c2C(=O)N(C2CCCCC2)C3)c1	0%	29	-5%	16%	-5%	18
C1CC1Cc1noc(CN2CCN(C3C4CC5CC(C4)CC3C5)CC2)n1 (stereo not given)	0%	33	-8%	2.9µM*	0%	-12
Cc1cc2nnc(SCC(=O)NCc3ccco3)n2c2ccccc12	?	-24	18µM*	?	-7%	-19
Cc1cc(C)c2cc(C(O)c3nnnn3Cc3ccccc3)c(=O)[nH]c2c1 (stereo not given)	1%	1	4.6µM*	2.6µM*	5%	3
COc1ccc(OC)c(CCNC(=O)c2cc3c(-c4ccccc4F)nn(C)c3s2)c1	-1%	.	.	.	-8%	.
Cc1c(Cl)cccc1-n1ncc(C(=O)NCCN2CCN(C)CC2)c1C1CCN(C(=O)OC(C)(C)C)CC1	-6%	.	.	.	0%	.
O=S(=O)(NC1CC1)c1ccc(S(=O)(=O)N2CCC3(CC2)OCCO3)cc1	0%	16	-8%	-7%	-31%	-14
CCOC(=O)CSC1=C(C#N)C(c2ccc(C)o2)CC(=O)N1 (stereo not given)	-42%	39	0.82µM*	?	0%	-7
COc1cccc(OC)c1C(=O)Oc1ccc2c(c1)O/C(=C\c1ccncc1)C2=O	?	-101*	?	?	-16%	-7
O=C(NCc1ccccc1Cl)c1cnc(N2CCCCC2)c2ccccc12	-3%	.	.	.	3%	.
CC(=O)N(Cc1ccc(F)cc1)C1=C(NCc2ccccc2)C(=O)c2ccccc2C1=O	-12%	-93*	?	?	6%	34
CCN(CC(=O)Nc1cc(Cl)ccc1C)C(=O)C1CCN(c2ncnc3sc(C)c(C)c23)CC1	-7%	-12	.	.	-6%	.
Cc1cc(C)cc(NC(=O)C(Nc2ccccc2)c2ccccc2)c1 (stereo not given)	4%	-1	25%	-11%	0%	-14
CCCCCCn1c(=O)n2n(c1=O)C[C@]1(OC(=O)Nc3cccs3)CN(S(=O)(=O)c3ccc(C)cc3)C[C@]1(O)C2	-11%	-51*	.	.	?	.
O=C(CCC(=O)Nc1cc(C(F)(F)F)ccc1Cl)N/N=C\c1cc([N+](=O)[O-])ccc1O	1%	81	15µM*	?	0%	-6
CC(C)NC(=O)COc1ccc(Cl)cc1Cl	0%	?	16µM*	?	2%	23
CCOC(=O)c1ccc(NC(=O)COc2ccc(CNCCO)cc2OCC)cc1	-1%	-102*	-1%	0%	-2%	-1
Cc1ccc(/C=N/Nc2nnc(Cl)c3ccccc23)cc1	-7%	-62*	6%	7%	?	?
COc1ccc(-c2onc(C)c2C)cc1S(=O)(=O)N1CCN(c2ccc(Cl)cc2)CC1	2%	.	.	.	9%	.
